Several values for one entry are separate records, joined by “and”; a condition that tells them apart may be missing. Equal entries are not always repeated. About 2,000 (36%) of roughly 5,500 compounds were called active. Another 18% or so got no clear call; they are omitted. Cut-off read from the data, not from the text of the source: active = normalized growth mostly below about 0.91 (no sharp cut-off); inconclusive = no clear call, values can overlap the other calls; inactive = mostly above about 0.92. This is one part of the list.
Experiment: chemical genetic growth profiling, strain panel (AID 1159580);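 note: tested at 20 µM; growth read once vehicle control cultures reached saturation at 30 °C; 1 = growth at the plate median or of vehicle wells; lower values mean less growth of the strain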
Details: S. cerevisiae deletion strains, growth OD

Measured: normalized growth

CCc1nc(N)nc(N)c1-c1ccc(Cl)cc1
inactive: locus YAL013W, strain DEP1, hits give low values 1.02 | locus YAL021C, strain ccr4, hits give low values 0.951 | locus YAL026C, strain drs2, hits give low values 0.967 | locus YAL030W, strain snc1, hits give low values 0.977 | locus YBL061C, strain skt5, hits give low values 0.97 | locus YBR009C, strain hhf1, hits give low values 0.997 | locus YBR021W, strain FUR4, hits give low values 1.02 | locus YBR023C, strain chs3, hits give low values 0.999 | locus YBR171W, strain sec66, hits give low values 0.969 | locus YBR229C, strain ROT2, hits give low values 1.01 | locus YBR231C, strain swc5, hits give low values 0.971 | locus YBR279W, strain paf1, hits give low values 0.994 | locus YCL011C, strain gbp2, hits give low values 0.978 | locus YCL016C, strain dcc1, hits give low values 0.997 | locus YCL029C, strain bik1, hits give low values 0.988 | locus YCL061C, strain MRC1, hits give low values 0.958 | locus YCL069W, strain vba3, hits give low values 0.986 | locus YCR088W, strain abp1, hits give low values 0.977 | locus YDL005C, strain med2, hits give low values 0.972 | locus YDL035C, strain GPR1, hits give low values 0.995 | locus YDL040C, strain nat1, hits give low values 0.973 | locus YDL074C, strain BRE1, hits give low values 0.987 | locus YDL101C, strain DUN1, hits give low values 1 | locus YDL134C, strain PPH21, hits give low values 1.01 | locus YDL185W, strain tfp1, hits give low values 1 | locus YDL192W, strain arf1, hits give low values 1 | locus YDR001C, strain nth1, hits give low values 0.969 | locus YDR101C, strain arx1, hits give low values 0.987 | locus YDR137W, strain rgp1, hits give low values 1.02 | locus YDR150W, strain NUM1, hits give low values 1.01 | locus YDR159W, strain sac3, hits give low values 0.955 | locus YDR162C, strain NBP2, hits give low values 1.01 | locus YDR195W, strain ref2 0.979 | locus YDR297W, strain sur2, hits give low values 0.987 | locus YDR318W, strain mcm21, hits give low values 0.976 | locus YDR334W, strain swr1, hits give low values 0.936 | locus YDR335W, strain msn5, hits give low values 0.973 | locus YDR388W, hits give low values 0.974 | locus YDR392W, strain spt3, hits give low values 1.02 | locus YDR502C, strain sam2, hits give low values 0.996 | locus YEL003W, strain gim4, hits give low values 0.97 | locus YEL037C, strain rad23, hits give low values 0.969 | locus YEL061C, strain CIN8 (second series), hits give low values 0.966 | locus YEL061C, strain CIN8, hits give low values 1.01 | locus YER015W, strain faa2, hits give low values 0.985 | locus YER016W, strain bim1, hits give low values 1.01 | locus YER110C, hits give low values 0.999 | locus YER111C, strain swi4, hits give low values 0.983 | locus YER155C, strain BEM2 (second series), hits give low values 0.933 | locus YER155C, strain BEM2, hits give low values 1.01 | locus YER167W, strain BCK2, hits give low values 1.01 | locus YFR010W, strain ubp6, hits give low values 0.931 | locus YGL078C, strain dbp3, hits give low values 1 | locus YGL086W, strain mad1, hits give low values 0.994 | locus YGL167C, strain pmr1, hits give low values 0.981 | locus YGL173C, strain kem1, hits give low values 0.982 | locus YGL227W, strain vid30, hits give low values 0.959 | locus YGL240W, strain doc1, hits give low values 0.97 | locus YGL248W, strain PDE1, hits give low values 1.01 | locus YGL253W, strain hxk2, hits give low values 0.97 | locus YGR078C, strain PAC10, hits give low values 1 | locus YGR135W, strain pre9, hits give low values 0.979 | locus YGR229C, strain SMI1, hits give low values 1.01 | locus YGR252W, strain gcn5, hits give low values 0.981 | locus YHR013C, strain ard1, hits give low values 0.886 | locus YHR027C, strain rpn1, hits give low values 0.976 | locus YHR030C, strain SLT2, hits give low values 1.01 and 1.05 | locus YHR079C, strain IRE1 (second series), hits give low values 0.987 | locus YHR079C, strain IRE1, hits give low values 1.07 | locus YHR094C, strain hxt1, hits give low values 1 | locus YHR129C, strain ARP1, hits give low values 1.01 | locus YHR142W, strain chs7, hits give low values 0.95 | locus YHR200W, strain rpn10, hits give low values 1 | locus YIL066C, strain RNR3, hits give low values 1.01 | locus YIL073C, strain SPO22, hits give low values 1.31 | locus YIL125W, strain kgd1, hits give low values 1.01 | locus YIR030C, strain dcg1, hits give low values 1 | locus YJL092W, strain hpr5, hits give low values 0.956 | locus YJL095W, strain BCK1 (second series), hits give low values 0.979 | locus YJL095W, strain BCK1, hits give low values 0.982 and 1.04 | locus YJL115W, strain asf1, hits give low values 0.961 | locus YJL129C, strain trk1, hits give low values 0.927 | locus YJL134W, strain LCB3, hits give low values 1.01 | locus YJL154C, strain vps35, hits give low values 0.954 | locus YJL164C, strain tpk1, hits give low values 1 | locus YJL166W, strain qcr8, hits give low values 0.944 | locus YJL168C, strain set2, hits give low values 1 | locus YJL187C, strain SWE1 (second series), hits give low values 0.982 | locus YJR043C, strain POL32, hits give low values 0.992 | locus YJR066W, strain TOR1, hits give low values 0.994
active: locus YDR069C, strain doa4, hits give low values 0.898
